According to the supplement of paper PMC10849652:
The full data set covers some 7,900 targets. This sample favours those with a hit. About 0.6% of all pairs of compound and target were hits. Unmarked numbers belong to inactive results.

What was measured:
Test in all cases: log2 fold change, soluble protein after heating vs DMSO (PISA); higher = thermal stabilisation; K562 cells, 10 uM, 30 min; active = over 0.2 and 3.5 SD of the protein, either way, in both replicates (recomputed)
[1] = compound: CC1=C(C=C(C=C1)NC(=O)C2=CC(=CC=C2)N(C)C)NC(=O)C3=CC=C(C=C3)O
Outline: (§1)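 K562 cells at 2×10^6 cells/mL were exposed to 10 μM compound for 30 min, then aliquots were heated for 3 min across 48°C-58°C, pooled, and extracted in PBS containing 0.5% NP-40 at 4°C. The supernatant after 21,000xg for 90 min was taken as soluble protein and measured by TMTpro 16plex LC-MS/MS with channel sums equalised. Thermal stability is reported relative to control samples, with values from duplicates. Fold changes are given on a log2 scale.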

[2] = compound: CC1=CC=C(C=C1)SC2=C3C=C(SC3=CN=C2)C(=O)N
Outline: as §1

[3] = compound: CC1=NC(=CC=C1)C2=C(N=C(N2)C(C)(C)C)C3=CC4=NC=CN=C4C=C3
Outline: as §1

vemurafenib = compound: CCCS(=O)(=O)Nc1ccc(F)c(C(=O)c2c[nH]c3ncc(-c4ccc(Cl)cc4)cc23)c1F [vemurafenib]
Outline: as §1

[4] = compound: CCCS(=O)(=O)Nc1ccc(F)c(C(=O)c2c[nH]c3ncc(Cl)cc23)c1F
Outline: as §1

givinostat = compound: CCN(CC)Cc1ccc2cc(COC(=O)Nc3ccc(C(=O)NO)cc3)ccc2c1 [givinostat]
Outline: as §1

barasertib = compound: CCN(CCCOc1ccc2c(Nc3cc(CC(=O)Nc4cccc(F)c4)[nH]n3)ncnc2c1)CCOP(=O)(O)O [barasertib]
Outline: as §1

[5] = compound: CC1=C(C=C(C=C1)NC(=O)C2=CC(=CC=C2)C(C)(C)C#N)NC3=CC4=C(C=C3)N=CN(C4=O)C
Outline: as §1

Nexturastat A = compound: CCCCN(Cc1ccc(C(=O)NO)cc1)C(=O)Nc1ccccc1 [Nexturastat A]
Outline: as §1

[6] = compound: CCCc1cc(C)[nH]c(=O)c1CNC(=O)c1cc(-c2ccnc(N3CCN(C)CC3)c2)cc2c1cnn2C(C)C
Outline: as §1

UniProt A6NDN3, sequence (A6NDN3 whole entry, looked up): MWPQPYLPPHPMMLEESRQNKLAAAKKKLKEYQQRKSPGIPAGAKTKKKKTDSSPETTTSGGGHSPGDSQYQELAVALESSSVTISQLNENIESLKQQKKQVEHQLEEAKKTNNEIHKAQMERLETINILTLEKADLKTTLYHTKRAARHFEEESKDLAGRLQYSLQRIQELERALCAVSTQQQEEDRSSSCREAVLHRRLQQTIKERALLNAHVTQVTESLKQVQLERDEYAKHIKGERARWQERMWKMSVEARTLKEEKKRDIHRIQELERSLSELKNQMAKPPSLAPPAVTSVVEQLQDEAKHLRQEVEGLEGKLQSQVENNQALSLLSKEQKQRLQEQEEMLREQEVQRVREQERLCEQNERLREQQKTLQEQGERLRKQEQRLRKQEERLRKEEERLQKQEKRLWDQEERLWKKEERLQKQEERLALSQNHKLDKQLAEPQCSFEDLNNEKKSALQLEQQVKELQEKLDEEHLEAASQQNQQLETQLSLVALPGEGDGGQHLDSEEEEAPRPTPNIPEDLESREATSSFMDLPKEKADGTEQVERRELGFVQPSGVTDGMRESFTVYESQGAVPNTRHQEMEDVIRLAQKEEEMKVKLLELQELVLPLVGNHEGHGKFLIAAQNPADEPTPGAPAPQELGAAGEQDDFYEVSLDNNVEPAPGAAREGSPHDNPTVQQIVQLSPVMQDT
UniProt I6L899, sequence (I6L899 whole entry, looked up): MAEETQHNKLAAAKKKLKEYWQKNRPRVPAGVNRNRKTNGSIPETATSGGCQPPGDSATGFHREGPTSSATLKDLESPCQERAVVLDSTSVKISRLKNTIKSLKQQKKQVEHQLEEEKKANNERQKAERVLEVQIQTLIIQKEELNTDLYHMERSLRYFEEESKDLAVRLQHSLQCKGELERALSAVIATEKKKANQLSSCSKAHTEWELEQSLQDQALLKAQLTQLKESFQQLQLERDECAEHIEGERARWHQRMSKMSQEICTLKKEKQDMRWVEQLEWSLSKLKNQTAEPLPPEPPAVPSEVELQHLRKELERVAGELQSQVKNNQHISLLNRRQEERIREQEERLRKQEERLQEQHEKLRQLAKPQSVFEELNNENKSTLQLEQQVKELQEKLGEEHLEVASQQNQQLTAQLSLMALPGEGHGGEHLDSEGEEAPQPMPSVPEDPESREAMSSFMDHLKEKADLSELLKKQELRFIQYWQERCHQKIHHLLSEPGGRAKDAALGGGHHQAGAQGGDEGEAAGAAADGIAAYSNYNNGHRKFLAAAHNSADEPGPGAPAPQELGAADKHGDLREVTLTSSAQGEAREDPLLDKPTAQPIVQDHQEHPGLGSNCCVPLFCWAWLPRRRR
UniProt P01344, sequence (P01344 whole entry, looked up): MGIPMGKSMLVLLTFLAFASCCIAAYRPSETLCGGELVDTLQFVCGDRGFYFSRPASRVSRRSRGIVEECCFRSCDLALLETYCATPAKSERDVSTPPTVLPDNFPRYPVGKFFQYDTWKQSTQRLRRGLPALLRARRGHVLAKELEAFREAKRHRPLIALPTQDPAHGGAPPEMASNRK
UniProt Q8IVP5, sequence (Q8IVP5 whole entry, looked up): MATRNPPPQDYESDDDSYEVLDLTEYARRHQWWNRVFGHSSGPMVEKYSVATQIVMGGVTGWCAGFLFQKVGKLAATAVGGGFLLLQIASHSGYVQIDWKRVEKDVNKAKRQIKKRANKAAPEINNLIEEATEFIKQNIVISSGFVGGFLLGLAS
UniProt Q9BVP2, sequence (Q9BVP2 whole entry, looked up): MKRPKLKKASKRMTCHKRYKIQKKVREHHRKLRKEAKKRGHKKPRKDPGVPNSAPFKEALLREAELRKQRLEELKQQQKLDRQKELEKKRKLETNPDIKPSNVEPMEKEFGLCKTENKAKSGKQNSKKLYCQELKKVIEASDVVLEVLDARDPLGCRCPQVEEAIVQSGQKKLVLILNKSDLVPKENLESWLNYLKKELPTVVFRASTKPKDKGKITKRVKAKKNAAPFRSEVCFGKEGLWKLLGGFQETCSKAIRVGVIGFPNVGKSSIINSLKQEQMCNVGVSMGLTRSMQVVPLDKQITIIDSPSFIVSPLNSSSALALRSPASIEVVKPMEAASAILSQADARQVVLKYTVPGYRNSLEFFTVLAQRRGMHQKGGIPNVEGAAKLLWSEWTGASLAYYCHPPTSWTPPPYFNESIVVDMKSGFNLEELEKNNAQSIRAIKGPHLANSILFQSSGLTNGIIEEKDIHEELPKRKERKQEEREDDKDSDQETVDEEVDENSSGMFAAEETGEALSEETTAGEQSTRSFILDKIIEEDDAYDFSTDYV
UniProt Q04446, sequence (Q04446 whole entry, looked up): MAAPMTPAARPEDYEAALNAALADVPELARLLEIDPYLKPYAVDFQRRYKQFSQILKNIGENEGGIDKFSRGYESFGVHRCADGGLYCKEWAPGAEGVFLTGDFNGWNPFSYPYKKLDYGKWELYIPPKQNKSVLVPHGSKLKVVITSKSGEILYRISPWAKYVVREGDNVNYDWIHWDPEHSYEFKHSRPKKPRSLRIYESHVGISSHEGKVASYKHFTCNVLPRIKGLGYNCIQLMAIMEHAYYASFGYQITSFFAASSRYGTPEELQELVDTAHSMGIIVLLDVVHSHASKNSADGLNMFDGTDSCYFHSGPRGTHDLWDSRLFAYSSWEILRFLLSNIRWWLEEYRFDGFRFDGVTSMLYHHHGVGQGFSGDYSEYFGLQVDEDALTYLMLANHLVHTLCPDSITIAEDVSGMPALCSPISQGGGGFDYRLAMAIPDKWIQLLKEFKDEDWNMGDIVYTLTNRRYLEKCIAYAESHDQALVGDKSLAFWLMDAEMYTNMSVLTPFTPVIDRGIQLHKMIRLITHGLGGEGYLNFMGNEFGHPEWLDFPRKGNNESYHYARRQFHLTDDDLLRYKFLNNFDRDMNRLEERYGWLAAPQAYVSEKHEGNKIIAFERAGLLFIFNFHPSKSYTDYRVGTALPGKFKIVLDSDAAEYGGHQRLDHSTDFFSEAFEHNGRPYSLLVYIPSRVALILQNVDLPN
UniProt Q969S8, sequence (Q969S8 whole entry, looked up): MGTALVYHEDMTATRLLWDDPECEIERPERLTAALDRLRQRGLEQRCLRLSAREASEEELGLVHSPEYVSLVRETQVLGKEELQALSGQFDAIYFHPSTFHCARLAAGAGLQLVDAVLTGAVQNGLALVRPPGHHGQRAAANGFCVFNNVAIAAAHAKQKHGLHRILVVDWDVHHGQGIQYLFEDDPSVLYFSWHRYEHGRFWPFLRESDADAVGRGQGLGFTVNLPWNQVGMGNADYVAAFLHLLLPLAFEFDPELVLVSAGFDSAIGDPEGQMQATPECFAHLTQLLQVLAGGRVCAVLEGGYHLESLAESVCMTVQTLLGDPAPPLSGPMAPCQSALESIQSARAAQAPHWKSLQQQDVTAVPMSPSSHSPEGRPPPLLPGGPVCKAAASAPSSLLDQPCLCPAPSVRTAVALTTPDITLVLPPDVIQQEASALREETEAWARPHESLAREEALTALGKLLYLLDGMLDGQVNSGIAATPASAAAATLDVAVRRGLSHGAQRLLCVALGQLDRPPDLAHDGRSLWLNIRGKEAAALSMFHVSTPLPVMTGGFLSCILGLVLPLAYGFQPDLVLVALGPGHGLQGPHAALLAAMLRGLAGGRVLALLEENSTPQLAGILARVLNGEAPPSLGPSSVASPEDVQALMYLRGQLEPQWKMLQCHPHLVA
UniProt P30711, sequence (P30711 whole entry, looked up): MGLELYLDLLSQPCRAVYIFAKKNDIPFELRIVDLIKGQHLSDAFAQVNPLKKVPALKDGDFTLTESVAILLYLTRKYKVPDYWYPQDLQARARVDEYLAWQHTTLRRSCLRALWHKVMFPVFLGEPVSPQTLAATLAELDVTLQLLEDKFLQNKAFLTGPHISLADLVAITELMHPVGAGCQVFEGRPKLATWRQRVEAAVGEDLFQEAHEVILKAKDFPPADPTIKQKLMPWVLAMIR
UniProt P50213, sequence (P50213 whole entry, looked up): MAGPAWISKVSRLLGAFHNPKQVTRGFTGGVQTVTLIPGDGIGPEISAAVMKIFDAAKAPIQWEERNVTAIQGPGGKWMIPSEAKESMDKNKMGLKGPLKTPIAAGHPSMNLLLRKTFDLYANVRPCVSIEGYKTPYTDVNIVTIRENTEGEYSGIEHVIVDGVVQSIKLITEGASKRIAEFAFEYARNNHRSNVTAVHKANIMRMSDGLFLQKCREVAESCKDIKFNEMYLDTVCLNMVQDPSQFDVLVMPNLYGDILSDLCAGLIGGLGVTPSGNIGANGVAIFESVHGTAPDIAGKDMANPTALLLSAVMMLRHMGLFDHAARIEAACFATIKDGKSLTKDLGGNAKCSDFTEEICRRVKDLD
UniProt P02679, sequence (P02679 whole entry, looked up): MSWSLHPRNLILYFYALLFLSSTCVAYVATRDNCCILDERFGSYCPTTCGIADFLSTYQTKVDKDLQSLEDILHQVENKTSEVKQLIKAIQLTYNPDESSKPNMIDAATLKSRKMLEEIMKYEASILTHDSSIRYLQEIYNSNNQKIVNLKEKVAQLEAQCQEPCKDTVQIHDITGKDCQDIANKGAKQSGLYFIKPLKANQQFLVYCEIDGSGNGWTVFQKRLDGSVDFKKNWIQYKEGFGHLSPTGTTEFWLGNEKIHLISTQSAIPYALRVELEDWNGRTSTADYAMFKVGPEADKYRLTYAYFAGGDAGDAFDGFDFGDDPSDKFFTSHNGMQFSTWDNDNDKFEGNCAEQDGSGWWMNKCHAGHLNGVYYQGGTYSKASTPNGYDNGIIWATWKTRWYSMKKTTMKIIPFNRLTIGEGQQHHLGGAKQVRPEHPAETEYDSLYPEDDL
UniProt O14893, sequence (O14893 whole entry, looked up): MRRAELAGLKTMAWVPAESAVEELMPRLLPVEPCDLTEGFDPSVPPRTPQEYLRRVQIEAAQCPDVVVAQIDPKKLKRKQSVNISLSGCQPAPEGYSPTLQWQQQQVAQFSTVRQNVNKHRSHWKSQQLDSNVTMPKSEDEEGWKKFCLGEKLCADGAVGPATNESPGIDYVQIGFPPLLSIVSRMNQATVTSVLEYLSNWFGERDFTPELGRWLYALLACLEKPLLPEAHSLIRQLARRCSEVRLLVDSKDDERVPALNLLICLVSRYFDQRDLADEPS

Target | log2 fold change [1] | log2 fold change [2] | log2 fold change [3] | log2 fold change (vemurafenib) | log2 fold change [4] | log2 fold change (givinostat) | log2 fold change (barasertib) | log2 fold change [5] | log2 fold change (Nexturastat A) | log2 fold change [6]
GOLGA8R (UniProt I6L899) | -0.037 | 0.041 | -0.205 | 0.06 | -0.086 | 0.223 | 0.048 | – | – | –
IDH3A isoform 2 (UniProt P50213) | – | – | -0.083 | – | – | 0.175 | -0.012 | – | – | –
GSE1 (UniProt Q14687) | 0.071 | – | – | -0.13 | – | – | 0.232 | – | – | –
GBA2 (UniProt Q9HCG7) | – | -0.043 | 0 | 0 | -0.032 | -0.02 | 0.008 | -0.079 | 0.051 | -0.076
HDAC10 (UniProt Q969S8) | 0.027 | -0.001 | – | 0.231 | 0.046 | 0.153 | -0.117 | – | – | 0.056
GSTT1 (UniProt P30711) | -0.004 | 0.011 | 0.101 | 0.064 | -0.063 | 0.009 | -0.018 | – | -0.062 | 0.081
GOLGA6B (UniProt A6NDN3) | – | – | 0.033 | 0.882 (active) | – | 0.002 | 0.011 | -0.035 | -0.099 | -0.113
HAUS4 (UniProt Q9H6D7) | 0.003 | 0.084 | – | -0.049 | 0.012 | 0.08 | -0.16 | -0.143 | -0.061 | -0.269
HNRNPK isoform 3 (UniProt P61978) | 0.027 | – | 0.066 | -0.066 | – | 0.062 | -0.136 | -0.015 | 0.085 | -0.067
GREB1 (UniProt Q4ZG55) | – | – | -0.338 | 0.047 | – | 0.294 | – | -0.003 | 0.755 (active) | –
FBXO9 (UniProt Q9UK97) | 0.009 | 0.064 | -0.025 | 0 | 0.061 | 0.111 | 0.117 | – | – | 0.052
FIZ1 (UniProt Q96SL8) | – | – | -0.047 | 0.13 | – | – | – | -0.164 | 0.102 | -0.022
HBZ, A0A494C057 | – | – | – | – | – | 0.109 | 0.013 | – | – | 0.051
GBE1 (UniProt Q04446) | 0.08 | 0.128 | 0.014 | 0.162 | 0.065 | 0.038 | 0.109 | – | 0 | 0.005
H3-3A (UniProt P84243) | – | 0.078 | – | 0.149 | 0.102 | 0.267 | 0.101 | -0.205 | – | 0.118
FUNDC1 (UniProt Q8IVP5) | – | 0.118 | – | – | -0.013 | – | 0.052 | 0.007 | – | -0.285
GEMIN2 (UniProt O14893) | 0.033 | 0 | -0.002 | -0.028 | -0.023 | – | 0.078 | -0.073 | 0.243 | 0.029
HNRNPUL1 (UniProt M0R247) | – | -0.148 | -0.075 | – | -0.15 | 0.001 | – | -0.059 | – | –
FAT2 (UniProt Q9NYQ8) | -0.035 | -0.113 | -0.114 | -0.002 | 0.009 | 0.119 | 0.069 | – | 0.456 | -0.333
IFNGR1 (UniProt P15260) | 0.048 | -0.056 | – | -0.124 | -0.181 | 0.281 | 0.028 | -0.246 | 0.743 (active) | -0.174
GTPBP6 (UniProt O43824) | 0.014 | – | -0.042 | 0.015 | – | -0.062 | -0.015 | 0.038 | -0.037 | 0.006
FUT8 (UniProt Q9BYC5) | -0.047 | – | 0.037 | -0.417 | – | -0.048 | -0.014 | -0.05 | 0.064 | 0.048
FASTKD1 (UniProt Q53R41) | -0.138 | – | 0.017 | 0.065 | – | 0.156 | 0.096 | -0.066 | 0.013 | –
GPNMB (UniProt Q14956) | – | – | – | – | – | 0.671 | – | – | 1.64 (active) | –
IGF2 isoform 3 (UniProt P01344) | – | – | 0.136 | 0.073 | – | -0.148 | – | – | – | –
FGG (UniProt P02679) | 0.067 | -0.093 | – | – | -0.214 | – | – | – | – | –
HSPA8 (UniProt E9PN89) | – | -0.261 | -0.144 | -0.276 | -0.507 | 0.182 | 0.03 | -0.158 | -0.019 | -0.689
GNL3 (UniProt Q9BVP2) | – | – | – | -0.12 | – | – | 0.079 | 0.002 | 0.491 (active) | -0.307
